The results in this text go back to PubChem BioAssay (NCATS).

Where “and” joins values, the source holds several entries; their conditions need not be identical. Equal values may be shown once. Inconclusive results are not listed. A structure can be active in one record and inactive in another. Calls of active or inactive are those of the source. Calls come from the whole dose curve.
Potency is the fitted concentration of half-maximal effect.

Cytochrome P450 1A2 (Homo sapiens), sequence (P05177 whole entry, looked up): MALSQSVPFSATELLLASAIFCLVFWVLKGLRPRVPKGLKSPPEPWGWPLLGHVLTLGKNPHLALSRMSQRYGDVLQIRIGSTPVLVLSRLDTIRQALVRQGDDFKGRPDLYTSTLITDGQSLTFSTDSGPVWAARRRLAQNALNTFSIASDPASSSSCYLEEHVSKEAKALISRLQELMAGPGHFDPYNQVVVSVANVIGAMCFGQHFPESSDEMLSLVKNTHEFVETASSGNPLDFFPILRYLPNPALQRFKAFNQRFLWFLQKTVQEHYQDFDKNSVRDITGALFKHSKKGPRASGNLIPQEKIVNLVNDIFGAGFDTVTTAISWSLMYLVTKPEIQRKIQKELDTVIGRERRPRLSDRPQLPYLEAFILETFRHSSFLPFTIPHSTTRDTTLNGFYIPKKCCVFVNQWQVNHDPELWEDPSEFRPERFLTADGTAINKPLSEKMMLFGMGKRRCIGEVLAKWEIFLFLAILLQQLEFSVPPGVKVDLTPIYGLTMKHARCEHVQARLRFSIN

The assay concerns the target Cytochrome P450 1A2 (Homo sapiens) (UniProt P05177). Nature of the assay: p450-cyp1a2 (AID 410).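 For activity change, negative = inhibition: -100% = full effect of reference inhibitor.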 Conditions: recombinant CYP1A2, luciferin-ME demethylation, luminescence; series mostly up to 57 µM; activity change, negative = inhibition: at the top concentration. In outline: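 Luminescent readout of luciferin formed from Luciferin-ME by human CYP1A2; data normalized against complete inhibition by 57 uM furafylline. Enzyme 20nM, substrate 100uM at Km, 100mM KPO4 buffer, 60 min reaction at room temperature.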
In the case of `O=C(O)C1=CC(=C(c2ccc(O)c(C(=O)O)c2)c2ccc(O)c(C(=O)O)c2)C=CC1=O`, the Potency is 10 µM (active). As for `C=CCn1c(=O)c2c(nc(-c3ccc(S(=O)(=O)O)cc3)n2C)n(C)c1=O`, the “activity change, negative = inhibition” value is -15% (inactive).

As for `O=C1Nc2ccc(I)cc2/C1=C/c1cc(Br)c(O)c(Br)c1`, the Potency is 2.51 µM (active) and 794 nM (active). Regarding `CCn1c(=O)[nH]c2cc(Cl)c(Cl)cc21`, the Potency was 1.26 µM (active) and 251 nM (active). On to `NC(=O)CNCCC(c1ccccc1)c1ccccc1`, for which the “activity change, negative = inhibition” value is -4.7% (inactive). With `Fc1ccc(CN(C2=NCCN2)c2c(Cl)cccc2Cl)cc1`, the “activity change, negative = inhibition” value was 6.6% (inactive). Same read-out and setting: as for `CCSC(=N)N`, the figure is -14.3% (inactive). Regarding `O=c1[nH]c(=O)c2nc3ccccc3nc2[nH]1`, the Potency was 12.6 µM (active). Regarding `CCN1C(=O)C=CC1=O`, the “activity change, negative = inhibition” value was -11.1% (inactive). As for `CC(C)(C)c1cc(/C=C(\C#N)C(N)=S)cc(C(C)(C)C)c1O`, the Potency was 12.6 µM (active).

For `COc1cc(/C=C(\C#N)C(=O)c2ccc(O)c(O)c2)cc(I)c1O`, the Potency is 15.8 µM (active). In the case of `OC1(c2ccc(Cl)cc2)CCN(Cc2c[nH]c3ccccc23)CC1`, the Potency is 15.8 µM (active) and 31.6 µM (active). Same read-out and setting: as for `O=C(O)/C(=C/c1c(C(=O)O)[nH]c2cc(Cl)cc(Cl)c12)c1ccccc1`, the figure is 12.6 µM (active); as for `CC(=O)NCCc1c[nH]c2ccc(O)cc12`, 15.8 µM (active).

Take `[Li+]`: the “activity change, negative = inhibition” value was -2.2% (inactive). As for `O=c1[nH]ccc2c(O)cccc12`, the Potency was 15.8 µM (active). On the same count and under the same terms, under `COc1ccc(-c2ccc(N)[n+](CCCC(=O)O)n2)cc1` stands “inactive”. Regarding `Nc1ccc(N2C(=O)c3ccccc3C2=O)c(Cl)c1`, the “activity change, negative = inhibition” value is -17.8% (inactive). `COc1cc2c(CCNC(C)=O)c[nH]c2cc1O`: the Potency was 31.6 µM (active). In the case of `N#Cc1cc2nc(O)c(O)nc2cc1[N+](=O)[O-]`, the Potency result was “inactive and 39.8 µM (active)”. Same read-out and setting: under `c1ccc2nc(C3=NCCN3)ccc2c1` stands 5.01 µM (active) and 794 nM (active).

Regarding `CNCCNS(=O)(=O)c1cccc2cnccc12`, the “activity change, negative = inhibition” value is -3.9% (inactive). In the case of `Cn1cc(C(=O)OCC2CCN(CCNS(C)(=O)=O)CC2)c2ccccc21`, the Potency was 12.6 µM (active) and 15.8 µM (active). The same measure, in the same setting: under `NC(N)=NC(N)=Nc1cccc(Cl)c1` stands “inactive”.

Take `C[C@H](NC(=O)/C(C#N)=C/c1ccc(O)c(O)c1)c1ccccc1`: the Potency is 31.6 µM (active) and 15.8 µM (active). As to `CN[C@H](CC(=O)O)C(=O)O`, the “activity change, negative = inhibition” value is -2.4% (inactive). `Nc1nc2ccc(Cl)cc2c2nc(-c3ccco3)nn12`: the Potency was 631 nM (active) and 63.1 nM (active). For `NC(N)=[N+]1CCc2ccccc2C1`, the “activity change, negative = inhibition” value is -11.2% (inactive). For `CC(=O)N[C@@H](Cc1c[nH]c2ccccc12)C(=O)OCc1cc(C(F)(F)F)cc(C(F)(F)F)c1`, the Potency is 31.6 µM (active). Turning to `NOCC(=O)O`, the “activity change, negative = inhibition” value was -5.6% (inactive). In the case of `Nn1nnc2ccccc21`, the Potency is 12.6 µM (active). The same measure, in the same setting: under `O=C(N[C@@H](Cc1ccccc1)C(=O)CCl)OCc1ccccc1` stands 3.16 µM (active); under `CC[C@H](NC(=O)c1c(C)c(-c2ccccc2)nc2ccccc12)c1ccccc1`, “inactive and 7.94 µM (active)”.
